Screening results as filed in PubChem BioAssay.
mTORC1 inh: reduces mTORC1 signaling in Tsc2 and p53 null MEF cells | hit rate 0.78% among 44,000 | Potency, µM (top dose mostly 38.3 µM), without a hit: top-dose activity change, negative = inhibition, most hits filed as inhibitors | Tsc2-/- p53-/- MEF, phospho-rpS6 immunofluorescence/PI, 24 h;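 also: plate controls were DMSO for no effect and rapamycin for full effect; nearly all actives have a fitted effect of over 50% in size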
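Plate MEFs (Tsc2-/-, p53-/-, empty vector) in DMEM/10% FBS; after 24 h add compound, incubate 24 h at 37 degree Celsius; fix in PFA/TX-100, block, stain phospho-rpS6 and 10 uM PI; scan at 488 nm; report % positive cells.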
p53null 32C kill: p53 null cell cytotoxicity, permissive temperature; H1299-neo p53 null cells, ATP luminescence, 24 h, 32C; Potency, µM (doses to about 46.1 µM), for the others: at the highest dose activity change, negative = cytotoxicity, actives largely listed as cytotoxic; hit rate 0.62% among 55,000;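 also: 0% = DMSO only and -100% = full killing by 100 µM tamoxifen; nearly all actives have a fitted effect of over 55% in size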
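Cytotoxicity: H1299-neo (no p53), 32C, 24 h treatment. Concentrations up to 46 uM. Readout cellular ATP, luminescence. Normalization to DMSO basal and tamoxifen 100 uM maximal kill.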
p53null 39C tox: kills p53 null cells at the nonpermissive temperature | H1299 p53-null (neo) cells, 39C, ATPlite viability, 24 h | Potency, µM (doses to about 46.1 µM), without a hit: at the highest dose activity, negative = cell killing, most hits filed as cytotoxic | hit rate 0.97% among 55,000 | AID 904;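 also: 0% = DMSO only and -100% = full killing by 100 µM tamoxifen; nearly all actives have a fitted effect of over 50% in size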
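Temperature-shift cytotoxicity format: compound titrations on p53-null or A138V-expressing H1299 cells held 24 hr at 39C, cell ATP then measured, AC50 from Hill model.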
SKOV3 invasion: ovarian cancer metastasis inhibition, 3D TME model; SKOV3ip1-GFP adhesion/invasion on 3D omental model, fluorescence; Potency, µM (titrated, usually from 45.8 µM), for inactives: at the highest dose activity change, negative = inhibition, usual class: inhibitors; hit rate 0.1% among 46,000; AID 1963576;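 also: plate controls were DMSO wells for no effect and tomatine positive control wells for full effect; nearly all actives have a fitted effect of over 65% in size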
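Primary human omental fibroblast/mesothelial 3D culture pre-formed 48 h. SKOV3ip1-GFP cells added with compounds (0.36-46 umol/L), incubated 2 h RT/16 h 37 C, fixed; GFP cells quantified at 488/509 nm.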
PMP22 txn prim: modulators of PMP22 gene transcription in S16 Schwann cells; hit rate 2% among 43,000; S16 Pmp22-F2sN Schwann cells, FLuc/NLuc coincidence luminescence, 24 h; Potency, µM (highest dose often 57.5 µM), for inactives: at the top dose activity change, negative = inhibition, hits mostly inhibitors; active = clear falling dose curves in both reporters; inconclusive = both reporters move, but less clearly or upward; inactive = either reporter flat; the % is the NLuc reporter signal
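Transcriptional readout in edited S16(c9) cells: two luciferases reported from the Pmp22 locus, measured in turn after 24 h compound incubation.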
S16 viability: S16 Schwann cell cytotoxicity. hit rate 0.48% among 43,000. S16 Pmp22-F2sN Schwann cells (luciferase reporters placed in the Pmp22 gene) viability, CellTiter-Glo, 24 h. Potency, µM (series often up to 57.5 µM), for the others: top-dose activity change, negative = cytotoxicity, hits mostly cytotoxic. AID 1508642; also: nearly all actives have a fitted effect of over 65% in size
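Luminescence from CellTiter-Glo, read by CCD camera after a 15 min room-temperature incubation, served as the viability signal. Reporter Schwann cells (S16 Pmp22-F2sN) had been treated with pin-transferred compounds for 24 h at 37C.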
Active calls of the source: *; i = inactive; ? = inconclusive; · = not tested or not shown; [ ] = remark or other dose. The list is not random: actives were taken first. Their share in the collection is about 3.1%. Unless noted, calls follow the shape of the dose curve; as a rule, active = well fitted curve in the direction sought with a large enough effect; inconclusive = small, poorly fitted or top-dose-only effect, or another doubt; inactive = no such curve, though single readings can be large; an effect the other way counts as inactive or inconclusive. Unless noted, % is scaled to controls: 0 for no effect and ±100 for the full control effect; potency is read from the fitted curve at half-maximal effect.

SMILES	mTORC1 inh	p53null 32C kill	p53null 39C tox	SKOV3 invasion	PMP22 txn prim	S16 viability
CCOc1ccc(OCC)c(NC(=O)CCC(=O)N2CCOc3ccccc32)c1	?	-12.7%	?	7.6%	3.4%	-6.7%
CC(=O)Nc1c(C)nn(-c2ccccc2)c1N1CCC(C(=O)NCc2ccc(Cl)cc2)CC1	0.0%	-13.8%	-9.7%	2.5%	-0.1%	6.4%
O=C(NC1CCN(Cc2ccccc2)CC1)c1ccc(Cn2c(=O)c3ccccc3n(Cc3ccc(F)cc3)c2=O)cc1	3.29µM*	38.3%	4.0%	2.5%	?	?
O=C1c2[nH]nc(-c3ccccc3O)c2C(c2ccc(Cl)cc2)N1CCc1ccccc1 (stereo not given)	16.5µM*	44.2%	25.1µM*	-6.3%	?	-26.9%
Cc1ccc2oc(-c3ccc(NC(=O)CCC(=O)O)cc3)nc2c1	-14.1%	12.6µM*	?	i	-2.9%	5.4%
COc1ccccc1CNC(=O)c1cccc(Nc2nc3ccccc3n3nnnc23)c1	-1.8%	-10.9%	-27.6%	-12.5%	?	?
COc1ccc(-c2ccc3c(N4CCOCC4)nc(N4C[C@@H](C)O[C@@H](C)C4)nc3n2)cc1CO	·	·	·	-5.2%	·	·
COc1cc(-c2nc3ccc(Cl)cn3c2Nc2ccc3c(c2)OCO3)ccc1O	-6.0%	54.1%	30.4%	-11.2%	?	-26.3%
Cc1cc(-c2nc3ncccc3o2)ccc1N	·	11.2µM*	?	·	·	·
Cc1ccc2nc(-c3ccc(NC(=O)C(F)(F)F)cc3)sc2c1	1.0%	2µM*	1.26µM*	8.0%	-10.7%	11.0%
Cc1cc(Nc2cccc(Cl)c2)nc2ccc(NC(=O)c3cncc(Br)c3)cc12	-7.1%	-18.2%	20µM*	i	?	?
CCOc1ccc(/C=C/c2nc(C#N)c(NCCc3ccccc3)o2)cc1	-16.4%	0.3%	?	-4.6%	?	-7.5%
CC(C)CS(=O)(=O)c1oc(-c2ccc(F)cc2)nc1S(=O)(=O)c1ccccc1	0.736µM*	?	3.16µM*	?	?	4.47µM*
CCOc1ccc(Cn2c(CNS(=O)(=O)c3cccc(Cl)c3)nc3cccnc32)cc1	-0.1%	-2.8%	14.2%	-6.0%	-15.8%	6.3%
CCOc1ccccc1N(CC)C(=O)c1cc2c(=O)n(CC)c3ccccc3c2s1	-6.5%	31.3%	?	i	?	10.7%
COc1cc(Cl)c(C)cc1NC(=O)C1CCN(c2nc3ccccc3n3cccc23)CC1	14.7µM*	?	31.6µM*	-1.7%	?	-6.0%
CC1CCN(c2ccc(-c3cccc(NS(=O)(=O)c4cccs4)c3)nn2)CC1	-2.0%	7.94µM*	10µM*	i	·	·
Cc1ccc(NCc2cc3cc4c(cc3n(CC(=O)Nc3ccc(C)cc3)c2=O)OCCO4)cc1	4.65µM*	-9.2%	5.2%	-12.0%	?	?
COc1cc(OC)c(NS(=O)(=O)c2c(C)nc3sc(C)cn3c2=O)cc1Cl	-8.2%	-6.3%	20µM*	5.0%	?	?
CC(=O)N1CCN(c2ccc(OCc3nn(C)c(C)c3-c3cccc4c(CCCOc5cc(C)c(Cl)c(C)c5)c(C(=O)O)n(Cc5cccnc5)c34)cc2)CC1	·	·	·	19.4%	·	·
COc1ccc(-c2c(C)nn3c(C(F)(F)F)cc(-c4ccc(Br)cc4)nc23)cc1	-2.0%	2.0%	-12.4%	4.9%	-15.1%	-7.8%
CCOc1ccc(NC(=O)c2cnc(N3CCCC3)nc2C)cc1	0.0%	-6.8%	-3.6%	3.0%	4.5%	-0.1%
CCOc1ccc(-c2c(C)nn3c(C)c(C(=O)NCCN(C)C)cnc23)cc1OCC	-7.1%	1.4%	19.4%	-0.4%	-4.5%	12.2%
Cc1cccc(CCNC(=O)c2cc3c(s2)-c2c(C)cccc2OC3)c1	-3.0%	-6.0%	-23.4%	-16.6%	?	?
